# Results as given in PubChem BioAssay AID1259420 (Broad Institute, 2018).
# Several values for one entry are separate records, joined by “and”; a condition that tells them apart may be missing. Identical values can stand only once. Out of some 1,000 compounds screened, about 250 (25%) were called active. Roughly 31% stayed inconclusive and do not appear here. A selection follows. Measured potencies and affinities stand elsewhere. Unmarked numbers belong to inactive results. The rule behind the calls is not given here.
# Experiment: compound activity on host-cell Toxoplasma growth – dose response (AID 1259420);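 note: host cells were HeLa; final incubation lasted 72 hours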
# Settings: Toxoplasma gondii growth in host cells, no IFN-gamma
compound,measurement,setting,value
Cc1ccccc1S(=O)(=O)N1CCCCN2[C@H](CO)[C@H](c3ccc(C#CCN(C)C)cc3)[C@@H]2C1,max activity,at 19.5 µM unless noted,-9.35% [at 10 µM]
Cc1ccccc1-c1ccc(C2[C@@H]3CN(C(=O)C4CCOCC4)C[C@H]2N3)cc1 (stereo partly drawn),max activity,at 0.6 µM,-10.3%
same,max activity,at 5 µM,-5.78%
C1=C(c2ccccc2)CC(c2ccccc2)=NN=C1c1ccccc1,max activity,at 19.5 µM unless noted,-9.17% [at 10 µM]
O=S(=O)(c1ccccc1)N1CCCCN2[C@H](CO)[C@@H](c3ccc(C#CC4CCCC4)cc3)[C@@H]2C1,max activity,at 19.5 µM unless noted,39.2%
COc1cccc(S(=O)(=O)N2CCCCN3[C@@H](CO)[C@H](c4ccc(C#CCC(C)C)cc4)[C@@H]3C2)c1,max activity,at 19.5 µM unless noted,-27.2% [at 0.3 µM]
COc1cccc(S(=O)(=O)N2CCCCN3[C@H](CO)[C@@H](c4ccc(C#CCC(C)C)cc4)[C@@H]3C2)c1,max activity,at 19.5 µM unless noted,-24.9% [at 0.038 µM]
O=S(=O)(c1ccccc1)N1CCCCN2[C@H](C1)[C@@H](c1ccc(C#CC3CCCC3)cc1)[C@@H]2CO,max activity,at 19.5 µM unless noted,22.5%
O=S(=O)(c1ccccc1)N1CCCCN2[C@@H](CO)[C@@H](c3ccc(C#CC4CCCC4)cc3)[C@@H]2C1,max activity,at 19.5 µM unless noted,18.8% [at 10 µM]
COc1cccc(S(=O)(=O)N2CCCCN3[C@H](CO)[C@H](c4ccc(C#CCC(C)C)cc4)[C@@H]3C2)c1,max activity,at 0.038 µM,-25.2%
same,max activity,at 19.5 µM,-36.4%
COc1cccc(S(=O)(=O)N2CCCCN3[C@H](C2)[C@@H](c2ccc(C#CCC(C)C)cc2)[C@@H]3CO)c1,max activity,at 19.5 µM unless noted,-34.5% and -29.4%
CNCCCC12CCC(c3ccccc31)c1ccccc12,max activity,at 19.5 µM unless noted,17.3%
CCC(=O)N1CC(=O)N2[C@H](C1)[C@H](c1ccc(C#CCC(C)C)cc1)[C@@H]2CO,max activity,at 19.5 µM unless noted,-9.55% [at 5 µM]
O=C(NC1CCCC1)N1CC(=O)N2[C@H](CO)[C@H](c3ccc(C4=CCCCC4)cc3)[C@@H]2C1,max activity,at 19.5 µM unless noted,10.5% [at 0.6 µM]
CS(=O)(=O)N1CC(=O)N2[C@H](CO)[C@@H](c3ccc(C#CCC4CCCC4)cc3)[C@H]2C1,max activity,at 19.5 µM unless noted,17.7% [at 21 µM]
COC(=O)C[C@H]1CC[C@@H]2[C@@H](COc3ccc(NC(=O)Nc4cccc(C#N)c4)cc3C(=O)N2C)O1,max activity,at 19.5 µM unless noted,32.3% and 6.8%
CC=Cc1ccc2n(c1=O)C[C@H]1[C@H](CO)[C@@H](C(=O)Nc3ccc(-c4ccccc4)cc3)[C@@H]2N1C(=O)CC (mixture of isomers),max activity,at 19.5 µM unless noted,-8.34%
